According to PubChem BioAssay (EPA / NIEHS):
Inconclusive results are not listed. Calls of active or inactive are those of the source. How the source made its calls, unless noted: active means hit-call score of the fitted dose curve at least 0.9, where 1 is the maximum; inactive means score below 0.9.

Key:
[1] = biological target: Paired box protein Pax-6 (Homo sapiens) (UniProt P26367); assay: ATG_Pax6_CIS: Attagene CIS-FACTORIAL HepG2 Assay for human Paired Box 6 (PAX6) (AID 2282956); settings: HepG2 CIS-FACTORIAL PAX6 reporter transcription, RNA readout; actives raise or lower the signal
Chain of Paired box protein Pax-6 (Homo sapiens) (P26367 whole entry, looked up): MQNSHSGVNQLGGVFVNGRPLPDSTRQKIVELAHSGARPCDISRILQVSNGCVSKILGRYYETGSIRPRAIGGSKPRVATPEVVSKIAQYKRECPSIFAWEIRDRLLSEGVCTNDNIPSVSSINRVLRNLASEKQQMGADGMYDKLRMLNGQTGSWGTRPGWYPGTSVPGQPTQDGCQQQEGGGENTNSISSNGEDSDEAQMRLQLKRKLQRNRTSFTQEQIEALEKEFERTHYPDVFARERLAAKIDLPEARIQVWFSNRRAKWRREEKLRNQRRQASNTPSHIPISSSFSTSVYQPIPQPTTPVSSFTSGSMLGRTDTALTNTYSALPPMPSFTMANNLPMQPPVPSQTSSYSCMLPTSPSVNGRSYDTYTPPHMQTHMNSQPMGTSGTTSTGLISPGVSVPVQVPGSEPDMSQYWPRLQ
Method in brief: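 Values derive from bidirectional curve fitting of reporter mRNA signal relative to DMSO. HepG2 cells bearing transfected cis-regulated MRTUs were exposed for 24 h; transcripts were read by RT-PCR and capillary electrophoresis.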

[2] = ATG_PXRE_CIS: Attagene CIS-FACTORIAL HepG2 Assay for human Pregnane X Receptor Element (PXRE) (AID 2282957); settings: HepG2 Attagene CIS-FACTORIAL PXRE reporter, mRNA; actives raise or lower the signal
Method in brief: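 Read-out: fluorescence of reporter-specific RT-PCR products resolved by capillary electrophoresis, fitted bidirectionally relative to DMSO. Human HepG2 liver cells carried transfected cis-promoter reporter units and were exposed to chemicals for 24 h.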

[3] = ATG_RORE_CIS: Attagene CIS-FACTORIAL HepG2 Assay for human RAR-related Orphan Receptor Element (RORE) (AID 2282959); settings: HepG2 Attagene cis-factorial RORE reporter, mRNA; actives raise or lower the signal
Method in brief: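 Fluorescence intensity of reporter-specific cDNA fragments, separated by capillary electrophoresis, gives the signal. Source: HepG2 liver cells transiently transfected with cis-element reporters and exposed 24 h; DMSO-normalized bidirectional fit.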

[4] = ATG_Sox_CIS: Attagene CIS-FACTORIAL HepG2 Assay for human SRY-box transcription factor (SOX) (AID 2282960); settings: HepG2 Attagene cis-factorial SOX reporter, mRNA; actives raise or lower the signal
Method in brief: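 After 24 h of chemical treatment, transfected HepG2 reporter cells are lysed for total RNA. Transcript levels come from RT-PCR with labelled primer extension and capillary electrophoresis, analysed bidirectionally versus DMSO.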

[5] = biological target: Transcription factor Sp1 (Homo sapiens) (UniProt P08047); assay: ATG_Sp1_CIS: Attagene CIS-FACTORIAL HepG2 Assay for human Specificity Protein 1 (Sp1) (AID 2282961); settings: HepG2 Sp1 cis-reporter transcription, actives raise or lower the signal
Chain of Transcription factor Sp1 (Homo sapiens) (P08047 whole entry, looked up): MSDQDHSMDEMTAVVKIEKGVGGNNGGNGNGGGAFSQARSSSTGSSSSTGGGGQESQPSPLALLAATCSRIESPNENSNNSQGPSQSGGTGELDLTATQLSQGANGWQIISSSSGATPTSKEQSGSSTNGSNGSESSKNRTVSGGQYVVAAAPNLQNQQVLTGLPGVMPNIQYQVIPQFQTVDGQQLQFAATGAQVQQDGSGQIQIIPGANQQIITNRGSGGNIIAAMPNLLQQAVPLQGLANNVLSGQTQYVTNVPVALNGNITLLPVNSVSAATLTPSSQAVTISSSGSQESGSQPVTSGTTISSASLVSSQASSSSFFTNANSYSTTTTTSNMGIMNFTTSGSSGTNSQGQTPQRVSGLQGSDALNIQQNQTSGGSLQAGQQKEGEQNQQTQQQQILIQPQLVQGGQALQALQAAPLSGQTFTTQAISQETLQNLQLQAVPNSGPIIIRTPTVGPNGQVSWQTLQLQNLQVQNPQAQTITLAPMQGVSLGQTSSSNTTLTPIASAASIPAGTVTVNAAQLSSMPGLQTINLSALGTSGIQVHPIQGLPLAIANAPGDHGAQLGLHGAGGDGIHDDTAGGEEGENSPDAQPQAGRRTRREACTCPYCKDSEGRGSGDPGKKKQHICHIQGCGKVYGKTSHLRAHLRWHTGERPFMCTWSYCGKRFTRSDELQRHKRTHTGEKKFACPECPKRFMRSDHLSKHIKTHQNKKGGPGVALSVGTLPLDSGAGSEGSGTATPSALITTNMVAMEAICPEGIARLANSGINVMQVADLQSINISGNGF
Method in brief: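 Sp1-driven reporter mRNA, read as capillary electrophoresis fluorescence after RT-PCR, in transiently transfected HepG2 cells dosed for 24 h; signal change in either direction relative to DMSO.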

[6] = ATG_SREBP_CIS: Attagene CIS-FACTORIAL HepG2 Assay for human Sterol Regulatory Element Binding (SREBP) (AID 2282962); settings: HepG2 Attagene cis-factorial SREBP reporter, mRNA; actives raise or lower the signal
Method in brief: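 Values derive from bidirectional curve fitting with DMSO as baseline. The underlying measurement is reporter mRNA from cis-element-regulated units in transiently transfected HepG2, quantified by RT-PCR and capillary electrophoresis after 24 h exposure.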

[7] = biological target: Signal transducer and activator of transcription 3 (Homo sapiens) (UniProt P40763); assay: ATG_STAT3_CIS: Attagene CIS-FACTORIAL HepG2 Assay for human Signal Transducer and Activator of Transcription 3 (STAT3) (AID 2282963); settings: HepG2, Attagene cis-factorial STAT3 reporter transcription; actives raise or lower the signal
Chain of Signal transducer and activator of transcription 3 (Homo sapiens) (P40763 whole entry, looked up): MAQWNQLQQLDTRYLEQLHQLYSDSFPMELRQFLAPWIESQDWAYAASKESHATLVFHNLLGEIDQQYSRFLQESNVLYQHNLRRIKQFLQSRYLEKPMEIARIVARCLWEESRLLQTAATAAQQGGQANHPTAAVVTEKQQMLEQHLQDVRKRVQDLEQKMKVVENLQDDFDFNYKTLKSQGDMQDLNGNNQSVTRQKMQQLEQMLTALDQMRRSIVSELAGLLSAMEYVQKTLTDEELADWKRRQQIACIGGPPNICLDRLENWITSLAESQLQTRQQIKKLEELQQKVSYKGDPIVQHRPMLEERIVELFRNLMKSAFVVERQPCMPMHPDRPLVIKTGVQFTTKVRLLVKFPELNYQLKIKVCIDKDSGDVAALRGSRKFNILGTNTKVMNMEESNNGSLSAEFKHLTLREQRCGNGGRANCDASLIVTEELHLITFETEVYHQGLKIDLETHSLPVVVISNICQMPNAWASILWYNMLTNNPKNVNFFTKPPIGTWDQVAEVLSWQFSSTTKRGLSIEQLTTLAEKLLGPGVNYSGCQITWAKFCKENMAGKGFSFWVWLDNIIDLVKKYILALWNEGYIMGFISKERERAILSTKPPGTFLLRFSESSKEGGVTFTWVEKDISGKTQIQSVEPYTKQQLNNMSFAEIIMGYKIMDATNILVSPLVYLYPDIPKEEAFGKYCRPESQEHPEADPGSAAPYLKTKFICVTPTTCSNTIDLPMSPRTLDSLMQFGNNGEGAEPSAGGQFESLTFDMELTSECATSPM
Method in brief: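 HepG2, MRTU-transfected, 24 h dosing. RNA → RT → PCR → FAM label → HpaI → CE. Bidirectional fit vs DMSO.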

[8] = ATG_TA_CIS: Attagene CIS-FACTORIAL HepG2 Assay for human TA Basal Promoter (AID 2282964); settings: HepG2 Attagene CIS-factorial TA basal promoter reporter; actives raise or lower the signal
Method in brief: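 Background internal-marker endpoint from a 52-component HepG2 cis-reporter panel. Cells treated 24 h; reporter transcripts quantified via RT-PCR and CE fluorescence against DMSO baseline.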

[9] = ATG_TCF_b_cat_CIS: Attagene CIS-FACTORIAL HepG2 Assay for human T-Cell-Factor with beta-catenin (TCF/b-cat) (AID 2282965); settings: HepG2 TCF/beta-catenin cis-reporter transcription, actives raise or lower the signal
Method in brief: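 HepG2 cells transiently transfected with multiple cis-promoter-regulated reporter transcription units, so endogenous transcription factor activity is measured. Reporter mRNA read 24 hours after dosing by RT-PCR, fluorescent labelling and capillary electrophoresis; bidirectional fitting against DMSO.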

[10] = ATG_TAL_CIS: Attagene CIS-FACTORIAL HepG2 Assay for human TAL Basal Promoter (AID 2282966); settings: HepG2 Attagene cis-factorial TAL promoter reporter; actives raise or lower the signal;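 further: background control endpoint measuring basal TAL promoter reporter mRNA not a specific factor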
Method in brief: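 HepG2, transient MRTU transfection, 24 h compound exposure; RNA → oligo(dT) RT → PCR → 6-FAM primer extension → HpaI digest → CE fluorescence. Bidirectional curve fit vs DMSO. Background-control readout.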

[11] = ATG_TGFb_CIS: Attagene CIS-FACTORIAL HepG2 Assay for human Transforming Growth Factor (TGF) (AID 2282967); settings: HepG2 Attagene CIS TGFb reporter, mRNA transcription; actives raise or lower the signal
Method in brief: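 Liver HepG2 line, cis-factorial reporter panel, 24 h dosing. Quantitation: RT-PCR products labeled with 6-FAM, cut with HpaI, resolved by capillary electrophoresis; DMSO-referenced bidirectional analysis.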

[12] = ATG_VDRE_CIS: Attagene CIS-FACTORIAL HepG2 Assay for human Vitamin D Receptor Element (VDRE) (AID 2282968); settings: HepG2 VDRE cis-reporter transcription, actives raise or lower the signal
Method in brief: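 Steps: transfect HepG2 with multiple reporter transcription units; dose chemicals 24 h; isolate RNA; RT-PCR; label with 6-FAM primer extension; HpaI digest; capillary electrophoresis. Curves fitted both directions against DMSO.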

[13] = biological target: X-box-binding protein 1 (Homo sapiens) (UniProt P17861); assay: ATG_Xbp1_CIS: Attagene CIS-FACTORIAL HepG2 Assay for human X-box Binding Protein 1 (XBP1) (AID 2282972); settings: HepG2 XBP1 cis-element reporter, Attagene multiplex; actives raise or lower the signal
Chain of X-box-binding protein 1 (Homo sapiens) (P17861 whole entry, looked up): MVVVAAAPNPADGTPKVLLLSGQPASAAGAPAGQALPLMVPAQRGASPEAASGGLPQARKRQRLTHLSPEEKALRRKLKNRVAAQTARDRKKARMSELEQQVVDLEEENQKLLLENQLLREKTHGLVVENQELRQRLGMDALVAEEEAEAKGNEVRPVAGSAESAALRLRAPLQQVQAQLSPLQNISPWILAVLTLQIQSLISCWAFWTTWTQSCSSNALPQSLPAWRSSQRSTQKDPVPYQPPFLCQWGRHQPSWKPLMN
Method in brief: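 Human hepatoma HepG2, cis-element reporter system, 24 h treatment; mRNA quantified by RT-PCR/CE fluorescence; fit relative to DMSO.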

[14] = ATG_GAL4_TRANS: Attagene TRANS-FACTORIAL HepG2 Assay for GAL4 (Internal Marker) (AID 2282976; active means hit-call score of the fitted dose curve at least 0.9, where 1 is the maximum); settings: HepG2 Attagene TRANS GAL4 internal marker reporter
Method in brief: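 RT-PCR/capillary electrophoresis readout of reporter mRNA. HepG2, transient MRTU transfection (GAL4-UAS reporters), 24 h compound exposure. Background-control endpoint, positive direction vs DMSO baseline.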

[15] = biological target: Steroid hormone receptor ERR1 (Homo sapiens) (UniProt P11474); assay: ATG_ERRa_TRANS: Attagene TRANS-FACTORIAL HepG2 Assay for human Estrogen-Related Receptor alpha (ERRa) (AID 2282971; active means hit-call score of the fitted dose curve at least 0.9, where 1 is the maximum); settings: HepG2 Attagene TRANS reporter, ERRa transactivation
Chain of Steroid hormone receptor ERR1 (Homo sapiens) (P11474 whole entry, looked up, the tested form may be a part): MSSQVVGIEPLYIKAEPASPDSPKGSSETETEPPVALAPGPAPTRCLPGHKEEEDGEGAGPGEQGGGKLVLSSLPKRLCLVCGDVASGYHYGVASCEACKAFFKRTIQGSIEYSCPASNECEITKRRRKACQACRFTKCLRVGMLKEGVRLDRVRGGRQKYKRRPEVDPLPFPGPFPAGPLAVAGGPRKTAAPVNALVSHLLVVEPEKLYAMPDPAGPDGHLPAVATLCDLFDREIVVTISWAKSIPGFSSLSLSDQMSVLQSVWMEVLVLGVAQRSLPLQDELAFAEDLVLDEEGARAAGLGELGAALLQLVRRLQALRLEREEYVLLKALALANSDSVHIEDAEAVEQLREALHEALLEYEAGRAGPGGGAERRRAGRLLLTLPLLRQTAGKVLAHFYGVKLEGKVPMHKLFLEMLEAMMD
Method in brief: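 Transfected HepG2, 24 h dosing, ERRa-Gal4 chimera driving GAL4-UAS reporter. Readout: reporter mRNA via RT-PCR plus capillary electrophoresis (fluorescence). Positive direction vs DMSO control.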

[16] = biological target: Estrogen-related receptor gamma (Homo sapiens) (UniProt P62508); assay: ATG_ERRg_TRANS: Attagene TRANS-FACTORIAL HepG2 Assay for human Estrogen-Related Receptor gamma (ERRg) (AID 2282977; active means hit-call score of the fitted dose curve at least 0.9, where 1 is the maximum;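 further: hits increase reporter signal over DMSO so potencies reflect activators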); settings: HepG2 Attagene TRANS reporter, ERRg transactivation
Chain of Estrogen-related receptor gamma (Homo sapiens) (P62508 whole entry, looked up, the tested form may be a part): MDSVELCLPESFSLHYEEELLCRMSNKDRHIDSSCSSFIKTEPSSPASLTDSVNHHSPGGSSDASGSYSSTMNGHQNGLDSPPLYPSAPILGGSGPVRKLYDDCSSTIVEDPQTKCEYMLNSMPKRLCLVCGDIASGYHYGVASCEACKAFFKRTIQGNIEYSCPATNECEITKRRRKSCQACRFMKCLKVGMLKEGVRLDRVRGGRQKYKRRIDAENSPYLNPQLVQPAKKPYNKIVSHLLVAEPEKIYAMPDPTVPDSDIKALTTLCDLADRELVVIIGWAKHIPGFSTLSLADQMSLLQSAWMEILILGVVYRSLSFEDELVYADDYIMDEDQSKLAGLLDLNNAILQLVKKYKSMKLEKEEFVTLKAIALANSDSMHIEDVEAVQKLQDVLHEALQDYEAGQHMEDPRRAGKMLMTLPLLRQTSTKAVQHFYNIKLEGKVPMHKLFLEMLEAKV
Method in brief: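 Induction of reporter transcripts through a chimeric NR-Gal4 protein is quantified in transfected human HepG2 liver cells after 24 h chemical exposure, using RT-PCR with capillary electrophoresis detection and DMSO as baseline.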

[17] = biological target: Estrogen receptor (Homo sapiens) (UniProt P03372); assay: ATG_ERa_TRANS: Attagene TRANS-FACTORIAL HepG2 Assay for human Estrogen Receptor alpha (ERa) (AID 2282970; active means hit-call score of the fitted dose curve at least 0.9, where 1 is the maximum); settings: HepG2 Attagene TRANS ERa GAL4 reporter, mRNA
Chain of Estrogen receptor (Homo sapiens) (P03372 whole entry, looked up, the tested form may be a part): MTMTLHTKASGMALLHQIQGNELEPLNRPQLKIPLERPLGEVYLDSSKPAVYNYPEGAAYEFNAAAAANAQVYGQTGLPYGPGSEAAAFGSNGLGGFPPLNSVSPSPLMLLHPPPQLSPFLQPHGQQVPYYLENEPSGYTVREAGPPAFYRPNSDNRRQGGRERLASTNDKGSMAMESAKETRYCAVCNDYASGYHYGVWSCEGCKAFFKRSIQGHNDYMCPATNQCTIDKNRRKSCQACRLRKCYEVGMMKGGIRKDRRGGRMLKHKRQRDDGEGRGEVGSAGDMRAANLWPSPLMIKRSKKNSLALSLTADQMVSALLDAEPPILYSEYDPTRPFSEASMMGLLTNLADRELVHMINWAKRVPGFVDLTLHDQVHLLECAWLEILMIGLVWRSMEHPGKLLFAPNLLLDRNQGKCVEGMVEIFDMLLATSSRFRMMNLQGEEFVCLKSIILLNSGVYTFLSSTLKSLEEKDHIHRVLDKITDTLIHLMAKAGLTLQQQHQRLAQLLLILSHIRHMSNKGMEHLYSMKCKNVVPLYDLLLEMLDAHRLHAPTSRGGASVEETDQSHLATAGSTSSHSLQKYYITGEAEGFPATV
Method in brief: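 Reporter mRNA induction after 24 hours, detected by fluorescent RT-PCR and capillary electrophoresis, gives the read-out. Cells are HepG2 transiently transfected with GAL4-UAS reporter transcription units responding to chimeric NR-Gal4. Activity is taken as gain of signal over DMSO baseline.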

[18] = ATG_M_19_TRANS: Attagene TRANS-FACTORIAL HepG2 Assay for M19 Transcription Factor (Internal Marker) (AID 2282974; active means hit-call score of the fitted dose curve at least 0.9, where 1 is the maximum); settings: HepG2 Attagene TRANS-FACTORIAL M19 internal marker reporter
Method in brief: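 Measured here: internal-marker reporter transcript from HepG2 cells transfected with MRTUs, harvested at 24 h. cDNA PCR products were 6-FAM labelled by primer extension, cut with HpaI for 2 h at 37 C, and resolved by CE.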

[19] = biological target: Nuclear receptor subfamily 1 group I member 3 (Homo sapiens) (UniProt Q14994); assay: ATG_CAR_TRANS: Attagene TRANS-FACTORIAL HepG2 Assay for human Constitutive Androstane Receptor (CAR) (AID 2282969; active means hit-call score of the fitted dose curve at least 0.9, where 1 is the maximum;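 further: activators raise reporter mRNA above DMSO so AC50 marks induction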); settings: HepG2 Attagene TRANS-FACTORIAL CAR reporter
Chain of Nuclear receptor subfamily 1 group I member 3 (Homo sapiens) (Q14994 whole entry, looked up, the tested form may be a part): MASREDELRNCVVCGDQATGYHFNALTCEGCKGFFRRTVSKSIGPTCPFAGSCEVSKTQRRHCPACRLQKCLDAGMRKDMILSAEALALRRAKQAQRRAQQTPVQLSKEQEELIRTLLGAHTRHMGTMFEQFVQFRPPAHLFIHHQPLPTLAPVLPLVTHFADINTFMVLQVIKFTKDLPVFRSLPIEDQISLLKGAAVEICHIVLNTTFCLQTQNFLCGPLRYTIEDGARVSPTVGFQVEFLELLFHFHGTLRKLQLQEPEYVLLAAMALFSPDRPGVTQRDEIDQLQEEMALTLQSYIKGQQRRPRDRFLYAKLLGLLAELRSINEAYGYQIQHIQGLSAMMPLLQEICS
Method in brief: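 Steps: transient transfection of HepG2 with multiple GAL4-UAS reporter units; 24 h compound incubation; RNA isolation, RT-PCR, 6-FAM primer extension, HpaI digest; capillary electrophoresis. Gain-of-signal relative to DMSO negative control.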

Measured: AC50

O=C1OC(=O)c2cc(Oc3ccc4c(c3)C(=O)OC4=O)ccc21
not listed: [15] | [16] | [17] | [18] | [19]
inactive: all other assays above

C/C=C\C/C=C/CCCCCCCCOC(C)=O
active: [1] 100 µM | [2] 26.2 µM | [8] 69.7 µM | [9] 74.8 µM | [12] 30.1 µM | [13] 100 µM
not listed: [14] | [17] | [18] | [19]
inactive: all other assays above

O=C(O)C(c1ccc(Cl)cc1)c1ccc(Cl)cc1
active: [2] 62.7 µM | [17] 7.33 µM
not listed: [7] | [15] | [16] | [19]
inactive: all other assays above

CC(C)COC(=O)C=Cc1ccccc1
active: [2] 27.2 µM | [17] 71.6 µM
not listed: [6] | [15] | [16] | [18] | [19]
inactive: all other assays above

O=c1c2ccccc2nnn1CCl
active: [2] 7.09 µM
not listed: [7] | [15] | [16] | [18]
inactive: all other assays above

C=CC(=O)OCCOC1C2CCC1C1CC=CC12 (stereo unspecified)
not listed: [15] | [16] | [17] | [19]
inactive: all other assays above

Cc1cc(O)c(Cl)c(C)c1Cl
active: [2] 15.1 µM | [17] 26.8 µM
not listed: [7] | [14] | [15] | [16] | [18] | [19]
inactive: all other assays above

C[C@]12CCC(=O)C=C1CC[C@@H]1[C@@H]2C(=O)C[C@@]2(C)[C@H]1CC[C@]2(O)C(=O)CO
active: [2] 39.5 µM
not listed: [12] | [15] | [16] | [18] | [19]
inactive: all other assays above

O=C(Nc1cccc(C(F)(F)F)c1)c1cc(Br)cc(Br)c1O
inactive: [2] | [7] | [11] | [14]
active: [1] 78.9 µM | [3] 2.29 µM | [4] 79.3 µM | [5] 100 µM | [6] 21.5 µM | [8] 43.9 µM | [9] 128 µM | [10] 145 µM | [12] 2.18 µM | [13] 26.4 µM

CC(C)(C)c1ccc(OC(=O)c2ccccc2O)cc1
active: [2] 15.3 µM | [17] 6.14 µM
not listed: [6] | [11] | [14] | [15] | [16] | [18]
inactive: all other assays above

Cc1ccc(N/N=c2\c(=O)cc/c(=N/Nc3ccc(S(=O)(=O)O)cc3)c2=O)c(C)c1
active: [2] 42.6 µM | [17] 100 µM
not listed: [12] | [14] | [15] | [18]
inactive: all other assays above

NC(=O)OCC(COC(N)=O)c1ccccc1
not listed: [7] | [8] | [12] | [15] | [16] | [18] | [19]
inactive: all other assays above

C=C[Si](C)(C)O[Si](C)(C)C=C
active: [2] 27.9 µM
not listed: [8] | [15] | [16] | [17] | [19]
inactive: all other assays above

CCO[Si](C)(OCC)OCC
not listed: [11] | [14] | [15] | [16] | [18] | [19]
inactive: all other assays above
